# Reference: PubChem BioAssay AID2685 (National Center for Advancing Translational Sciences (NCATS), 2010)
# The campaign covered roughly 320,000 compounds. About 2,100 (0.66%) were called active. Another 53% or so got no clear call; they are omitted. This is one part of a sample in which actives are shown more often than they occur. Calls come from the whole dose curve; as a rule, active = well fitted inhibition curve with a large enough effect in the signal ratio, with a control signal flat (not every such curve was filed as active); inconclusive = small, poorly fitted or top-dose-only effect, or effect the other way, or a change in a side signal; inactive = flat fitted curve, though single readings scatter; the % refers to the signal ratio.
# Test: qHTS Assay for Lipid Storage Modulators in Drosophila S3 Cells;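 for cell number change: cells counted by Cell Tracker Red CMTPX staining in the red channel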; for lipid storage change, negative = inhibition: % is set by controls: 0 for no effect and ±100 for the full control effect
# Conditions: BODIPY lipid droplet fluorescence, 18-24 h, cells fed with added oleic acid; cell number change: measured here: cell count max response; series mostly up to 46.1 µM
# In short: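 Drosophila S3 cells loaded with oleic acid (400 uM, as added) and compounds at several concentrations; lipid droplets imaged by 488-nm laser-scanning cytometry, 500–530 nm intensity and object ratio to cell channel. Percent activity normalized to 20 uM Triacsin C.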
# Potency is the fitted concentration of half-maximal effect.
Structure (SMILES),Potency,cell number change,"lipid storage change, negative = inhibition"
Clc1ccc(N2CCN(Cc3ccco3)CC2)cc1,inactive,9.59%,
COC(=O)c1c(NC(=O)CC2SC(N)=NC2=O)sc2c1CCCC2 (stereo not drawn),inactive,,
Cc1cc(NC(=O)Nc2cccc([N+](=O)[O-])c2)no1,inactive,,
CC(C)N(C(=O)Cn1c(-c2ccccc2Cl)nc2ccccc21)c1ccccc1,inactive,-7.06%,
COc1ccccc1-c1nnc(C2CCN(S(=O)(=O)c3ccccc3[N+](=O)[O-])CC2)o1,inactive,,
Cc1ccc(CSCC(=O)N(C)CC(=O)Nc2ccc(Cl)c(Cl)c2)cc1,inactive,1.04%,
CCc1[nH]nc(C(=O)N2CCCC(Nc3cccc(F)c3)C2)c1C (stereo not drawn),inactive,0.697%,
COc1cccc(COC(=O)c2ccc3c(c2)NC(=O)C(C)S3)c1OC (stereo not drawn),3.26 µM (active),,
CC(=O)c1ccc(OCC(=O)Nc2ccccc2N2CCCC2)cc1,inactive,-18%,
Cc1ccc(CNC(=O)c2cc(C3CC3)nc3c2cnn3C(C)C)cc1,inactive,-11.5%,
O=C(CCCOc1ccc(Cl)cc1Cl)NCCc1nnc2ccccn12,inactive,33.2%,
NS(=O)(=O)c1ccc(CCNC(=O)c2ccc3c(c2)OCCO3)cc1,inactive,12.5%,
CCOC(=O)C1=C(C)N(C)C(=O)NC1c1cccc(O)c1 (stereo not drawn),inactive,,
Cc1cc(C)n(CCC(=O)N=Nc2c(O)[nH]c3ccc(Br)cc23)n1,inactive,-11.1%,
Cc1onc(-c2ccccc2Cl)c1C(=O)N1CCCCCC1,25.9 µM (active),0.806%,
COCCCn1c(=O)c2sccc2n2c(CCCC(=O)NCC3CCCO3)nnc12 (stereo not drawn),18.4 µM (active),11.8%,
O=[N+]([O-])c1cccc2c(S(=O)(=O)N3CCCCC3)cccc12,inactive,-7.14%,
c1ccc(OCc2nc3c4c(ncn3n2)-c2ccccc2CC42CCCC2)cc1,inactive,-10.9%,
CC1CCN(C(=O)c2[nH]cnc2C(=O)NCC(=O)OCc2ccccc2)CC1,inactive,12.3%,
COc1ccc(CCNC(=O)C(=O)Nc2nccs2)cc1OC,inactive,,

Structure (SMILES),Potency,cell number change,"lipid storage change, negative = inhibition"
O=S(=O)(c1ccc(F)cc1)N1CCCN(Cc2c(F)cccc2F)CC1,inactive,,
CN(C)N=C1c2cc(S(=O)(=O)N(C)C)ccc2-c2ccc(S(=O)(=O)N(C)C)cc21,inactive,-8.49%,
CC1CC(C)CN(S(=O)(=O)c2ccc(NC(=O)CN3C(=O)NC(C)(c4ccccc4)C3=O)cc2)C1 (stereo not drawn),inactive,3.59%,
Cc1ccc(-c2csc3ncnc(SCC(=O)c4ccc5c(c4)OCCO5)c23)cc1,5.17 µM (active),-23.9%,
O=C(Nc1nc(-c2ccc(Cl)cc2)cs1)C1=COCCO1,9.2 µM (active),-17.4%,
COc1ccc(OC)c(NC(=O)NCCCCc2ccccc2)c1,2.91 µM (active),-13.4%,
O=C(O)CN1CCCC1=Nc1ccccc1,inactive,7.34%,
O=C(NCCc1csc(-c2cccnc2)n1)c1ccco1,,14.6%,1.09% [at 9.22 µM] (inactive)
CC(=O)c1ccc(N2CCN(C(=O)Nc3ccc(F)cc3F)CC2)cc1,inactive,18.2%,
O=C(C#Cc1ccccc1)Nc1cccc(F)c1,1.16 µM (active),-19.6%,
CCCS(=O)(=O)C/C(N)=N/OC(=O)c1ccccc1Cl,inactive,-2.12%,
CC(=O)c1cccc(NC(=O)COC(=O)c2ccc(S(C)(=O)=O)c([N+](=O)[O-])c2)c1,inactive,-10.3%,
Cc1ccc(NC(=O)c2cc([N+](=O)[O-])ccc2N2CCOCC2)cc1S(=O)(=O)N(C)C,inactive,9.84%,
CCNC(=O)CC1SC(=Nc2ccccc2C)N(C)C1=O (stereo not drawn),inactive,12.4%,
Cc1cc(C)c(Cn2c3ccccc3c3cnn(CC(=O)NCc4ccccn4)c(=O)c32)c(C)c1,14.6 µM (active),17.6%,
Cc1ccccc1NC(=O)c1onc2c1CCCC2,25.9 µM (active),,
CCS(=O)(=O)N1CCN(S(=O)(=O)c2ccc3ccccc3c2)CC1,inactive,16.6%,
COC(=O)c1ccc(-n2c(C)ccc2-c2ccccc2)cc1,inactive,,
Cc1ccc(CNC(=O)C2CCCN(S(=O)(=O)c3cnc[nH]3)C2)cc1 (stereo not drawn),inactive,-11.5%,
COc1cc2c(cc1OC)C(C(=O)NCc1cccnc1)C(c1cccnc1)N(C)C2=O (stereo not drawn),inactive,-0.81%,

Structure (SMILES),Potency,cell number change,"lipid storage change, negative = inhibition"
COc1cccc(NC(=O)[C@@H]2CCCN2C(=O)[C@@H]2Cc3ccccc3CN2C(=O)OC(C)(C)C)c1,inactive,-9.43%,
CCOC(=O)C1CCN(C(=O)c2cccc(N3C(=O)NC4CC3(C)Oc3ccc(C)cc34)c2)CC1 (stereo not drawn),inactive,,
Cc1cc(C)n2c(SCC(C)C)nnc2n1,inactive,-0.577%,
CC(C)CNC(=O)c1ccc(Cl)c(Cl)c1,inactive,-14.4%,
COc1ccc(/C=C/c2c([N+](=O)[O-])c(=O)n(C)c(=O)n2C)cc1OC,inactive,-10.8%,
CCn1cc(CNC(=O)c2ccc(OC3CCN(Cc4ccccn4)CC3)cc2)cn1,3.66 µM (active),-18.8%,
COc1ccc(S(=O)(=O)N2CCCC(C(=O)N3CCOCC3)C2)cc1C (stereo not drawn),inactive,17.1%,
CCOC(=O)N1CCN(c2ncc(C(F)(F)F)cc2Cl)CC1,inactive,23.9%,
N#Cc1ccc(/C=N/NC(=O)c2cc(-c3cccs3)nc3ccccc23)cc1,inactive,12.5%,
COc1ccc(Cn2nnc3c(=O)[nH]c(C4CCN(S(=O)(=O)c5ccc(C)cc5)CC4)nc32)cc1,13 µM (active),-52.1%,
CNCCCOc1ccc(C)cc1Br,20.6 µM (active),-34.9%,
CCn1cc(C(=O)NCCCN(CC(C)C)CC(C)C)c(=O)c2cc(S(=O)(=O)N3CCOCC3)ccc21,inactive,21.3%,
COc1cc2ccccc2cc1C(=O)NC(=S)Nc1cccc(C(=O)O)c1,inactive,12.5%,
COc1cc(-n2nc(C)c3c2OC(N)=C(C#N)C3c2ccccc2)c(Cl)c(Br)c1O (stereo not drawn),inactive,-5.47%,
CCN(CC)CCNC(=O)c1cn(CC)c2cc(N3CCN(C(=O)c4ccco4)CC3)c(F)cc2c1=O,inactive,3.39%,
COc1ccc(C2(C(=O)NCc3ccccc3Cl)CCOCC2)cc1OC,inactive,-6.59%,
CCc1ccc(OCCNC(=O)c2ccc(S(=O)(=O)N(C)C)cc2)cc1,inactive,-5.09%,
OCCC1CN(Cc2cnc(-c3ccccc3)s2)CCN1Cc1ccccc1 (stereo not drawn),inactive,-2.24%,
COc1ccc(NC2CCCN(C(=O)c3ccncc3)C2)cc1 (stereo not drawn),inactive,-9.17%,
